Measurements as given in PubChem BioAssay AID1159580 (chemical genetic matrix, 2015).
Values joined by “and” are separate entries in the source; they are usually repeats but may differ in a detail not shown here. Equal entries are not always repeated. In all, about 5,500 compounds went through this assay and about 2,000 (36%) were called active. Another 18% or so got no clear call; they are omitted. No stated cut-off is given here; in the data, active means normalized growth mostly below about 0.91 (no sharp cut-off); inconclusive means no clear call, values can overlap the other calls; inactive means mostly above about 0.92. This is one part of the list.

Test: chemical genetic growth profiling, strain panel (AID 1159580);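 further: tested at 20 µM; growth read once vehicle control cultures reached saturation at 30 °C; 1 = growth at the plate median or of vehicle wells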
Settings: S. cerevisiae deletion strains, growth OD

Measured: normalized growth

CC(=O)Oc1cc(C)c2c(c1C(OC(C)=O)OC(C)=O)Oc1c(c(C)c(OC(C)=O)c3c1C(OC(C)=O)OC3=O)OC2=O (stereo not given)
inactive: locus YAL013W, strain DEP1, stronger effect = lower value 0.98 | locus YBR021W, strain FUR4, stronger effect = lower value 1.01 | locus YBR229C, strain ROT2, stronger effect = lower value 0.989 | locus YCL029C, strain bik1, stronger effect = lower value 0.98 | locus YDL035C, strain GPR1, stronger effect = lower value 1.03 | locus YDL074C, strain BRE1, stronger effect = lower value 0.998 | locus YDL101C, strain DUN1, stronger effect = lower value 0.983 | locus YDL134C, strain PPH21, stronger effect = lower value 0.983 | locus YDL185W, strain tfp1, stronger effect = lower value 0.965 | locus YDL192W, strain arf1, stronger effect = lower value 1.01 | locus YDR101C, strain arx1, stronger effect = lower value 1.03 | locus YDR162C, strain NBP2, stronger effect = lower value 0.998 | locus YDR318W, strain mcm21, stronger effect = lower value 0.98 | locus YDR388W, stronger effect = lower value 0.982 | locus YDR502C, strain sam2, stronger effect = lower value 0.968 | locus YEL061C, strain CIN8, stronger effect = lower value 0.985 | locus YER110C, stronger effect = lower value 0.97 | locus YER155C, strain BEM2, stronger effect = lower value 1.01 | locus YER167W, strain BCK2, stronger effect = lower value 0.995 | locus YGL078C, strain dbp3, stronger effect = lower value 0.973 | locus YGL086W, strain mad1, stronger effect = lower value 0.995 | locus YGL248W, strain PDE1, stronger effect = lower value 0.967 | locus YGR135W, strain pre9, stronger effect = lower value 0.952 | locus YGR252W, strain gcn5, stronger effect = lower value 1.06 | locus YHR030C, strain SLT2, stronger effect = lower value 0.952 | locus YHR079C, strain IRE1 (second series), stronger effect = lower value 0.983 | locus YHR079C, strain IRE1, stronger effect = lower value 0.93 | locus YHR094C, strain hxt1, stronger effect = lower value 0.978 | locus YHR129C, strain ARP1, stronger effect = lower value 0.983 | locus YHR200W, strain rpn10, stronger effect = lower value 0.988 | locus YIL066C, strain RNR3, stronger effect = lower value 0.983 | locus YIL073C, strain SPO22, stronger effect = lower value 1.02 | locus YIL125W, strain kgd1, stronger effect = lower value 0.978 | locus YIR030C, strain dcg1, stronger effect = lower value 0.964 | locus YJL095W, strain BCK1, stronger effect = lower value 0.988 and 0.963 | locus YJL134W, strain LCB3, stronger effect = lower value 0.985 | locus YJL168C, strain set2, stronger effect = lower value 0.991 | locus YJL187C, strain SWE1 (second series), stronger effect = lower value 0.961 | locus YJR066W, strain TOR1, stronger effect = lower value 0.889 | locus YKL009W, strain mrt4, stronger effect = lower value 1 | locus YKL068W, stronger effect = lower value 0.969 | locus YKL085W, strain MDH1 (second series), stronger effect = lower value 0.97 | locus YKL085W, strain MDH1, stronger effect = lower value 0.97 | locus YKR001C, strain vps1, stronger effect = lower value 1 | locus YLR039C, strain RIC1, stronger effect = lower value 0.943 | locus YLR058C, strain SHM2, stronger effect = lower value 0.993 | locus YLR102C, strain apc9, stronger effect = lower value 0.974 | locus YLR268W, strain sec22, stronger effect = lower value 1.01 | locus YLR342W, strain FKS1 (second series), stronger effect = lower value 1.06 | locus YLR371W, strain rom2, stronger effect = lower value 0.998 | locus YLR418C, strain cdc73, stronger effect = lower value 0.989 | locus YML016C, strain PPZ1, stronger effect = lower value 0.971 | locus YML032C, strain rad52, stronger effect = lower value 0.997 | locus YML124C, strain tub3, stronger effect = lower value 0.968 | locus YMR078C, strain ctf18, stronger effect = lower value 0.978 | locus YMR223W, strain ubp8, stronger effect = lower value 0.989 | locus YMR263W, strain SAP30, stronger effect = lower value 0.982 | locus YMR307W, strain GAS1, stronger effect = lower value 1.02 | locus YNL067W, strain RPL9B, stronger effect = lower value 0.983 | locus YNL128W, strain TEP1, stronger effect = lower value 0.99 | locus YNL183C, strain NPR1, stronger effect = lower value 0.911 | locus YNL233W, strain BNI4, stronger effect = lower value 0.973 | locus YNL250W, strain rad50, stronger effect = lower value 0.921 | locus YNL271C, strain bni1, stronger effect = lower value 0.968 | locus YNL298W, strain CLA4, stronger effect = lower value 0.967 | locus YNL307C, strain MCK1, stronger effect = lower value 0.974 | locus YNR052C, strain pop2, stronger effect = lower value 0.961 | locus YOL012C, strain htz1 0.831 | locus YOL147C, strain pex11, stronger effect = lower value 0.99 | locus YOR061W, strain CKA2, stronger effect = lower value 0.982 | locus YOR069W, strain VPS5, stronger effect = lower value 0.974 | locus YOR136W, strain idh2, stronger effect = lower value 1 | locus YOR144C, strain elg1, stronger effect = lower value 0.978 | locus YOR184W, strain ser1, stronger effect = lower value 1.05 | locus YOR231W, strain MKK1, stronger effect = lower value 0.942 | locus YOR316C, strain cot1, stronger effect = lower value 0.978 | locus YPL055C, strain LGE1, stronger effect = lower value 1.05 | locus YPL241C, strain CIN2, stronger effect = lower value 0.989 | locus YPL256C, strain CLN2, stronger effect = lower value 0.892 | locus YPR119W, strain clb2, stronger effect = lower value 0.981 | locus YPR141C, strain kar3, stronger effect = lower value 0.956 | locus YPR163C, strain tif3, stronger effect = lower value 0.974 | locus YPR167C, strain met16, stronger effect = lower value 0.979 | strain wtn01, stronger effect = lower value 1.04
active: locus YLR113W, strain HOG1, stronger effect = lower value 0.832
